This note sets out measurements from PubChem BioAssay.

The test in a line: mitochondrial membrane potential change in A549 cells, profiling panel, cell-based, JC-1 fluorescence, basal, 24 h, 100 nL (AID 1138).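 Further: A549 lung adenocarcinoma cells under basal conditions with no added stimulus; test concentration not given here.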 The note with it: higher = more signal.
With `CN1C(=O)C2C=CC(C(O)C#Cc3ccccc3)N(Nc3ccccc3)C2C1=O` (stereo unspecified), the z-score is 1.11.

`CN(C)c1ccc(C(O)C2C=CC3C(=O)N(c4ccccc4)C(=O)C3N2Nc2ccc([N+](=O)[O-])cc2)cc1` (stereo unspecified): the z-score is -0.621. To `CN(C)C(=O)[C@@]1(Cc2ccccc2CN=[N+]=[N-])N=C(c2ccc(OCCCO)cc2)O[C@H]1c1ccccc1CN=[N+]=[N-]` belongs 1.43. To `O=C1OCC=C[C@H]2OC34C=CCN(Cn5nnc6ccccc65)C(=O)[C@H]3N(CCCO)C(=O)[C@@H]4[C@@H]12` (stereo partly specified) belongs -0.842; to `C[N+](C)(C)CCCCCCNC(=O)[C@H]1C[C@H]2C(=O)N[C@@H](Cc3ccccc3)C(=O)N2[C@H]1c1ccc(O)cc1`, 0.0402. To `COCCOC(=O)N1C(=O)[C@@]2(c3cc(C#CCCO)ccc31)[C@H](C(=O)Nc1nc3ccccc3s1)[C@H]1C(=O)O[C@H](c3ccccc3)[C@H](c3ccccc3)N1[C@@H]2c1ccccc1OCCO` belongs -2.25; to `COc1cc2c(cc1OC)CN(C(=O)[C@@H]1[C@H]3C(=O)O[C@H](c4ccccc4)[C@H](c4ccccc4)N3[C@H](c3ccc(OCCO)cc3)[C@@]13C(=O)Nc1ccc(C#CC4(O)CCCCCC4)cc13)CC2`, -0.989; to `COc1cc(CO)cc(I)c1O[C@H]1C=C(C(=O)NCCO)C[C@@H](NCc2ccc(F)cc2)[C@@H]1O`, 1.18. Take `[N-]=[N+]=NCc1ccccc1C[C@@]1(C(=O)NCc2ccccc2)N=C(c2ccc(OCCCO)cc2)O[C@@H]1c1ccccc1N=[N+]=[N-]`: the z-score was 1.12. To `O=C(CS)NCCCCCNC(=O)[C@@H]1C[C@@H]2C(=O)N3CCC[C@H]3C(=O)N2[C@@H]1c1cccc(OCCO)c1` belongs 0.777; to `C=C(C)c1cc2c(c(CCCCCC)n1)[Si](C(C)C)(C(C)C)OC2`, -1.17.

The compound `CCCCC(O)C1C=CC2C(=O)N(c3ccccc3)C(=O)C2N1Nc1ccc(C(C)C)cc1` (stereo unspecified) returned a z-score of -0.142. For the compound `COCCOC(=O)N1C(=O)[C@@]2(c3cc(C#CC4=CCCCC4)ccc31)[C@H](c1ccc(OCCO)cc1)N1[C@H](c3ccccc3)[C@H](c3ccccc3)OC(=O)[C@H]1[C@@H]2C(=O)N1CCN(c2ncccn2)CC1`, the z-score is -1.27. As to `C=C(COC)/C(=C/C[C@H](OC(C)=O)c1ccc(OCCO)cc1)c1cc(C(=O)OC)ccc1OC`, the z-score came to 2.8. To `CC1CC/C=C\[C@H]2OC34C=CCN(c5ccc(Cl)cc5)C(=O)[C@H]3N(CCCCCO)C(=O)[C@]4(C)C2C(=O)O1` (stereo partly specified) belongs 0.681. To `CN1C(=O)C2C=CC(C(O)c3cccc(O)c3)N(Nc3ccccc3)C2C1=O` (stereo unspecified) belongs 1.19; to `O=C1NC(=O)C2C1C=CC(C(O)c1c(F)cccc1Cl)N2Nc1ccc(Cl)cc1Cl` (stereo unspecified), -1.15; to `COc1ccc([Si](C)(C)[C@@H]2[C@@H](CCO)O[C@]3(C(=O)N(Cc4ccc(N5CCCCC5=O)cc4)c4ccccc43)[C@H]2C)cc1`, 1.74.

As to `C=CCC(OC(C)=O)[C@@H]1[C@@H](N(Cc2cc3ccccc3o2)C(=O)c2ccc(C)cc2)c2cc(OCCCO)ccc2N1C(=O)Cc1ccc(OC)cc1` (stereo partly specified), the z-score stood at 1.33.

In turn, `CCOc1cc(C(O)C2C=CC3C(=O)N(C)C(=O)C3N2Nc2ccccc2)ccc1O` (stereo unspecified) registered a z-score of -0.203. To `O=C(CS)NCCCCCCNC(=O)[C@H]1C[C@H]2C(=O)N[C@@H](Cc3ccccc3)C(=O)N2[C@H]1c1ccc(O)cc1` belongs -1.61; to `CC(c1ccccc1)C(O)C1C=CC2C(=O)N(c3ccccc3)C(=O)C2N1Nc1ccc([N+](=O)[O-])cc1` (stereo unspecified), -0.915; to `COc1ccccc1CN1C(=O)c2ccccc2[C@@]2(Cc3ccccc3N(CC(F)(F)F)C2=O)[C@@H]1c1ccc(CO)cc1`, -0.0896. To `COC(=O)C(CC#Cc1ccc2c(c1)[C@]1(C(=O)N2)[C@H](C(=O)N2CCN(c3ncccn3)CC2)[C@H]2C(=O)O[C@H](c3ccccc3)[C@H](c3ccccc3)N2[C@@H]1c1ccc(OCCO)cc1)C(=O)OC` belongs -1.35.

Turning to `[N-]=[N+]=Nc1ccccc1[C@@H]1OC(c2ccc(OCCCO)cc2)=N[C@]1(Cc1ccccc1)C(=O)NCC(O)CO` (stereo partly specified), the z-score was determined as 1.63. `Cc1cc(C)c(C(O)C2C=CC3C(=O)NC(=O)C3N2Nc2ccc(Cl)cc2Cl)c(C)c1` (stereo unspecified) displayed a z-score of -0.318. To `COC(=O)c1c2oc(c1C(=O)OC)C(=O)N(Cc1ccccc1)Cc1cn(nn1)C[C@H](Cc1ccccc1)NC(=O)N[C@H](CO)CC2` belongs 0.534. `C=CCNC(=O)[C@H]1[C@@H]2C(=O)O[C@@H](c3ccccc3)[C@@H](c3ccccc3)N2[C@@H](c2ccc(O)cc2)[C@]12C(=O)N(C(=O)OCCOC)c1ccccc12` came in with a z-score of -0.8. To `O=C1C=C(c2ccccc2)C(=O)c2ccc([C@H]3Oc4ccccc4S(=O)(=O)N4CCC[C@@H]34)cc21` belongs -1.69. To `Cc1ccc(S[C@]2(C(=O)NCC(F)(F)F)CC(=O)N(C3CCCCC3)[C@@H]2c2ccc(CO)cc2I)cc1` belongs 2.17.

`COc1ccc(C#Cc2ccc3c(c2)[C@]2(C(=O)N3)[C@H](c3ccc(O)cc3)N3[C@H](c4ccccc4)[C@H](c4ccccc4)OC(=O)[C@H]3[C@@H]2C(=O)O)cc1` showed a z-score of -2.05.

For the compound `COC(=O)[C@@]1(Cc2ccc(OC)cc2)[C@@H]2C(=CC(=O)[C@H]2CC(=O)C(=O)N(C)C)CN1C(=O)c1ccccc1`, the z-score was found to be 0.437. To `CCOC(=O)c1ccc(NC(=O)O[C@H]2[C@H](OC(=O)Nc3ccc4c(c3)OCO4)[C@H](OC(=O)Nc3ccc4c(c3)OCO4)[C@@H](OC)O[C@@H]2CO)cc1` belongs -0.551. Compound `C=CCN1Cc2ccccc2[C@H]2OC(c3ccc(OCCCO)cc3)=N[C@@]2(CC=C)C1=O` had a z-score of 1.33. To `CN(C)CCCNC(=O)[C@@]1(C)c2ccccc2C(=O)N(Cc2ccccc2)[C@H]1c1ccc(CO)cc1` belongs -0.322; to `CCCCCCCCCCC(O)C1C=CC2C(=O)N(C)C(=O)C2N1NC(=O)OC(C)(C)C` (stereo unspecified), -1.2.
